The whole screen tested about 48,000 compounds, of which about 13,000 (27%) showed an effect of 50% or more. This is one part of the list.
What follows are compounds tested on Wolbachia pipientis (assay: Anti-Wolbachia Cell-Based Screen). Settings: 5 µM.
Type: functional
Set-up: scale not given: in the data most compounds retested in dose-response had high values
With `Cn1cc(C2CCCN2Cc2csc(C(C)(C)C)n2)cn1` (stereo not drawn) the “Percent Effect” value was 3.745%.
With `Cc1cc(N2CCOC(C(F)(F)F)C2)nc(-c2ccccc2)n1` (stereo not drawn) the “Percent Effect” value was 4.501%.
With `Cc1cc(NCCNc2ncccc2C)n2nc(C)cc2n1` the “Percent Effect” value was 109.3%.
For `CSCc1ccc(N2CCC(C(O)CC(C)C)CC2)nc1` (stereo not drawn), the “Percent Effect” value was -3.23%.
In the case of `O=C(O)C(F)(F)F.O=C(c1ccccc1)N1C[C@@H]2CCCO[C@@H]2[C@H](N2CCOCC2)C1`, the “Percent Effect” value is reported as -6.046%.
In the case of `COCc1nnc(NC(=O)CN2C(=O)c3ccccc3NC2C(C)C)s1` (stereo not drawn), the “Percent Effect” value is reported as 107.7%.
With `CC(C)N(CCNC(=O)c1ccc(S(=O)(=O)NC2CC2)cc1)C(C)C` the “Percent Effect” value was -4.232%.
With `COc1ccccc1Cc1cc(O)nc(NC(C)CN(C)C)n1` (stereo not drawn) the “Percent Effect” value was 91.33%.
`CS(=O)(=O)NCCc1cccc2cccnc12` was tested, and the “Percent Effect” value was -14.96%.
`CCOCc1cnc2n1CCN(C(=O)c1cccc3c1OCCO3)C2C` (stereo not drawn) was tested, and the “Percent Effect” value was 83.71%.
`Cc1ccc(CN2CC[C@H]3OCC[C@@]3(C(=O)N3CCCO3)C2)s1` was tested, and the “Percent Effect” value was 100.6%.
In the case of `Cc1ccc(C(=O)N2C[C@@H]3CN(S(C)(=O)=O)CCO[C@@H]3C2)s1`, the “Percent Effect” value is reported as -10.28%.
`Cn1ccc(CN2CCC(CN3CCOCC3)CC2)cc1=O` was tested, and the “Percent Effect” value was 93.59%.
In the case of `COc1ccc2c(c1)CCN(CCC(=O)O)CC2`, the “Percent Effect” value is reported as -10.19%.
For `O=C(Cc1cccs1)N1CCOCC1c1ccccc1` (stereo not drawn), the “Percent Effect” value was -1.023%.
With `N#CCCN(CC1CCOC1)Cn1ccc(-c2ccsc2)n1` (stereo not drawn) the “Percent Effect” value was -9.852%.
`COc1cccc(COCC(=O)NC2CCN(CC(N)=O)CC2)c1` was tested, and the “Percent Effect” value was 5.2%.
`O=C(Nc1nnn[nH]1)c1ccc(I)c(F)c1` was tested, and the “Percent Effect” value was 14.38%.
`CCNC(=O)N1CCN(Cc2nc3ccccc3[nH]2)[C@@H]2CS(=O)(=O)C[C@@H]21` was tested, and the “Percent Effect” value was 3.535%.
In the case of `CSC(C)CCN1CCCn2nc(CNC(=O)C3CCC3)cc2C1` (stereo not drawn), the “Percent Effect” value is reported as -26.67%.
In the case of `CCn1nc(CC(C)C)cc1C(=O)NCCCN1CCOCC1`, the “Percent Effect” value is reported as 125.1%.
`Cc1cc(C)nc(Nc2nccnc2C2CCCN(CCO)C2)n1` (stereo not drawn) was tested, and the “Percent Effect” value was 115.9%.
For `COc1ccc(CN2CCCC(Nc3cccc(F)c3)C2)cc1O` (stereo not drawn), the “Percent Effect” value was -4.671%.
For `CC(C)(C)c1ncc2c(n1)CN(C(=O)c1ccncc1)C2`, the “Percent Effect” value was 6.547%.
With `CCc1cc(N2CCN(C(C)=O)CC2)n2nc(C)c(C)c2n1` the “Percent Effect” value was -3.628%.
`Cc1n[nH]c(=O)c2c(NC(=O)CN3CCOC(C)C3)oc(C)c12` (stereo not drawn) was tested, and the “Percent Effect” value was 0.9329%.
For `CN(C)C(=O)CO[C@H]1CN(Cc2cccc(F)c2)[C@@H]2CCCO[C@H]12.O=C(O)C(F)(F)F`, the “Percent Effect” value was 5.103%.
`O=C(O)c1nnn(Cc2cccc(C(F)(F)F)c2)c1-c1ccncc1` was tested, and the “Percent Effect” value was -2.735%.
With `COc1ccc2[nH]c3c(c2c1)CN(c1cc(NCCO)nc(N)n1)CC3` the “Percent Effect” value was 97.63%.
`Cc1ccccc1Oc1ncccc1CNS(C)(=O)=O` was tested, and the “Percent Effect” value was -1.022%.
With `Cc1nn(-c2cc(Cl)cc(Cl)c2)c(C)c1CCC(=O)O` the “Percent Effect” value was 123.3%.
With `O=C(NCCNc1ccccn1)NCC1CCS(=O)(=O)C1` (stereo not drawn) the “Percent Effect” value was 7.118%.
In the case of `O=C1Nc2ccccc2CNC12CCN(CC1CCCC1)CC2`, the “Percent Effect” value is reported as 118.7%.
`CN(Cc1nnc(-c2ccco2)o1)Cc1nc2c(s1)CCCC2` was tested, and the “Percent Effect” value was -12.52%.
For `COc1ccc2c(c1)s/c(=N\C(=O)CSCC(=O)Nc1nccs1)n2C`, the “Percent Effect” value was -4.566%.
For `Clc1ccc(NCc2nnc(C3CC3)o2)cc1Cl`, the “Percent Effect” value was -1.785%.
With `Cc1nc(CC2CCCN(Cc3nc(N)c4ccccc4n3)C2)no1` (stereo not drawn) the “Percent Effect” value was -1.933%.
In the case of `CCn1cnnc1CNC(=O)N1CCOC(c2ccc(Cl)cc2)C1` (stereo not drawn), the “Percent Effect” value is reported as -28.88%.
In the case of `Cn1cc(N2CC3(CCN(Cc4nccn4C)C3)CC2=O)cn1.O=C(O)C(F)(F)F` (stereo not drawn), the “Percent Effect” value is reported as -13.1%.
With `COCC1CCCN(CCCc2cccc(OC)c2)C1` (stereo not drawn) the “Percent Effect” value was 6.457%.
In the case of `CC(=O)NC(C)(C)C(=O)Nc1ncc(Cc2ccc(C)c(F)c2)s1`, the “Percent Effect” value is reported as 7.127%.
For `CCOc1nnc(CN(CC)CC(=O)Nc2c(F)cccc2F)s1`, the “Percent Effect” value was 97.11%.
With `O=C(O)C(F)(F)F.O=C(O)C(F)(F)F.c1ccc(CN2CCCn3nnc(COc4ccccn4)c3C2)nc1` the “Percent Effect” value was -12.56%.
For `CCN1CC(Oc2ccc(Cl)cc2)=NC(SCC(=O)c2ccccc2)=N1`, the “Percent Effect” value was 3.791%.
With `O=C(c1csc(-c2nnc[nH]2)n1)N1CCCCC1Cn1cccn1` (stereo not drawn) the “Percent Effect” value was 114.8%.
`O=C(NC1CC1)c1cn(C2CCN(c3cc(C4CC4)ncn3)CC2)nn1` was tested, and the “Percent Effect” value was -15.81%.
In the case of `COCCCNS(=O)(=O)c1cc(C)sc1C`, the “Percent Effect” value is reported as 1.598%.
`CCCn1nc2c(cc1=O)CN(Cc1cc(C)no1)CC2` was tested, and the “Percent Effect” value was 7.336%.
With `CN1CC(c2cc(O)nc(NCc3cccc(F)c3)n2)CC1=O` (stereo not drawn) the “Percent Effect” value was 104.4%.
For `CO[C@H]1CN(Cc2cc(Cn3cncn3)c(C)cc2C)CC[C@H]1N`, the “Percent Effect” value was 13.4%.
For `Cc1noc(C)c1C(=O)N1CCC2(CC1)CC(Oc1ccccc1)CO2` (stereo not drawn), the “Percent Effect” value was -6.513%.
`Cc1cnn(CC2CCN(CC(O)c3ccccc3Cl)CC2)c1` (stereo not drawn) was tested, and the “Percent Effect” value was -9.107%.
For `Cn1ccnc1COc1ccc(NC(=O)C2CCCO2)cc1` (stereo not drawn), the “Percent Effect” value was -13.75%.
For `CC(O)CN(c1ccccc1)S(=O)(=O)c1cc(C(=O)O)cc2c1CCC2` (stereo not drawn), the “Percent Effect” value was 5.053%.
In the case of `CN1C[C@@H](N)C[C@H]1C(=O)N1CCC(Cc2ccc(F)cc2)CC1`, the “Percent Effect” value is reported as 81.94%.
`Cc1ccc(CC(=O)N2Cc3nccn3CC(Cn3cccn3)C2)cc1` (stereo not drawn) was tested, and the “Percent Effect” value was -9.367%.
For `O=C(C1CCOC1)N1CCc2ncc(CNc3ccccn3)n2CC1` (stereo not drawn), the “Percent Effect” value was -18.08%.
`CO[C@@H]1CCC[C@@H](NC(=O)C(C)(C)c2cccc(F)c2)[C@H]1O` was tested, and the “Percent Effect” value was 116.6%.
`CC(=O)N1CCCC2(CCN(C(=O)c3nccnc3N)CC2)C1` was tested, and the “Percent Effect” value was -5.274%.
For `COc1ccc(CNC(=O)N2CCCN(CC3CCCCC3)CC2)cn1`, the “Percent Effect” value was -6.571%.
In the case of `Cc1nnc2n1CCN(Cc1csc(CC(=O)N(C)C)n1)C2`, the “Percent Effect” value is reported as -5.269%.
In the case of `Cc1nc(NC2CCS(=O)(=O)CC2)cc(C2CCCNC2)n1` (stereo not drawn), the “Percent Effect” value is reported as 5.772%.
For `CS(=O)(=O)N1CCC(OCCCc2ccccc2)C1` (stereo not drawn), the “Percent Effect” value was -9.606%.
With `CCCn1nc2c(cc1=O)CN(Cc1nc(-c3ccoc3)no1)CC2` the “Percent Effect” value was 8.04%.
With `Cn1cccc1C(=O)NC[C@H]1C[C@@H]2CN(C(=O)c3ccco3)C[C@@H]2O1` the “Percent Effect” value was 102.1%.
`Cc1c(C)n(CC(O)CN2CCCCCC2)c2c(Cl)cccc12` (stereo not drawn) was tested, and the “Percent Effect” value was 9.081%.
`OC1CCN(Cc2cc3c(cc2Br)OCCO3)CC1` was tested, and the “Percent Effect” value was 23.9%.
With `CCOc1ccc(C#N)cc1NC(=O)N1CCC(N2CCCC2)C1` (stereo not drawn) the “Percent Effect” value was -9.106%.
In the case of `CCOC1CCC2(CCN(C(=O)c3c[nH]cn3)CC2)c2ccccc21` (stereo not drawn), the “Percent Effect” value is reported as 107.8%.
For `Cc1nc(C)n(CC2CCCN2CC(=O)Nc2ccnn2C(C)C)n1` (stereo not drawn), the “Percent Effect” value was -5.093%.
With `Cc1noc(-c2ccc(N3CCC(C(=O)N4CCCC4)CC3)nc2)n1` the “Percent Effect” value was -5.391%.
For `NS(=O)(=O)CCNC(=O)CCc1cc(Br)cs1`, the “Percent Effect” value was 1.171%.
With `O=C(c1cnc(NCC2CCCO2)c(Cl)c1)N1CCCCC1` (stereo not drawn) the “Percent Effect” value was 21.16%.
`CCCN1CCC(NC(=O)c2csc(C)c2C)CC1` was tested, and the “Percent Effect” value was 2.027%.
In the case of `Cc1ccccc1SC1CCN(C(=O)[C@H]2[C@@H]3CNC[C@@H]32)CC1`, the “Percent Effect” value is reported as -39.6%.
`CC(=O)N(c1ccc(C)cc1)c1nc(CN2CCCC(C)C2)cs1` (stereo not drawn) was tested, and the “Percent Effect” value was 4.19%.
In the case of `Nc1ccnc(-c2cc(NC3CCNCC3)nc3[nH]ccc23)c1`, the “Percent Effect” value is reported as 10.25%.
With `Cc1ccn(CC(=O)N2CC[C@@H](c3ccc4ccccc4c3)[C@H](O)C2)n1` the “Percent Effect” value was 0.6829%.
`Cc1cn2c(=O)c(-c3ccnc(N[C@@H](C)CO)n3)cnc2s1` was tested, and the “Percent Effect” value was 99.21%.
In the case of `O=C(c1cc(C2CC2)[nH]n1)N1CCN(Cc2ccccc2)CC1`, the “Percent Effect” value is reported as 113.8%.
With `Cc1ccc(N2CCN(C(=O)[C@@H]3CCC(=O)N3)CC2=O)cc1` the “Percent Effect” value was 107.8%.
`CC(Cn1cccn1)NCCS(=O)(=O)c1ccc(Cl)cc1` (stereo not drawn) was tested, and the “Percent Effect” value was 2.973%.
With `Cc1ncccc1O[C@H]1CCN(C(=O)c2cccs2)CC[C@@H]1O` the “Percent Effect” value was -0.5375%.
With `CC(=O)N1CCN(C(=O)c2c(Cl)c3ccccc3n2C)CC1` the “Percent Effect” value was 8.743%.
With `CN(c1ccncn1)C1CC2(CCN(C(=O)c3cncs3)C2)C1` (stereo not drawn) the “Percent Effect” value was 101.7%.
In the case of `Cn1cccc1C(=O)N1CCC2(CCCN(CC3CCC3)C2=O)C1` (stereo not drawn), the “Percent Effect” value is reported as 0%.
`COCc1nn(CC2CC2)c2c1CN(Cc1ccco1)CC2.O=C(O)C(F)(F)F` was tested, and the “Percent Effect” value was -26.88%.
`CC(C)(C)c1cnc(CN2CCCC2Cn2cccn2)o1` (stereo not drawn) was tested, and the “Percent Effect” value was 3.93%.
`CC(C)c1nc(C2CCCN(C(=O)c3ccc4[nH]cnc4c3)C2)no1` (stereo not drawn) was tested, and the “Percent Effect” value was 1.919%.
With `CNS(=O)(=O)Cc1cccc(CNc2ccc(C#N)cn2)c1` the “Percent Effect” value was 5.411%.
For `COCCCSc1ccc(NCc2cscn2)cc1`, the “Percent Effect” value was -5.261%.
In the case of `Cc1cc(NC(=O)CCN(CC2CCOC2)C2CC2)no1` (stereo not drawn), the “Percent Effect” value is reported as 14.41%.
`Cc1ccc(CN2CC(C(=O)N3CCCC3)C3(CCOCC3)C2)s1.O=C(O)C(F)(F)F` (stereo not drawn) was tested, and the “Percent Effect” value was -16.58%.
In the case of `CS(=O)(=O)N1CCN(c2ccc(Nc3ccccn3)nn2)CC1`, the “Percent Effect” value is reported as 2.595%.
`CN1CCN(c2ncnc3c2CCN(Cc2nccn2C)CC3)CC1` was tested, and the “Percent Effect” value was -1.995%.
For `c1nc(N2CCc3[nH]cnc3C2)c2cc[nH]c2n1`, the “Percent Effect” value was 98.13%.
For `CS(=O)(=O)NCc1cc(-c2cc(F)cc(F)c2)nc(N2CCOCC2)n1`, the “Percent Effect” value was 112.2%.
`O=C(NCc1ccco1)[C@@]12CCO[C@@H]1CCN(CCN1CCCC1)C2` was tested, and the “Percent Effect” value was -0.5732%.
For `O=C(CCOCC(F)(F)F)NS(=O)(=O)c1cccnc1`, the “Percent Effect” value was 3.556%.
In the case of `O=C(c1ccc(S(=O)(=O)NC2CCC2)cc1)N1CC[C@H]2CNC[C@H]21`, the “Percent Effect” value is reported as -0.3981%.
With `Cc1cc(C)n(CC(=O)N2CCC(c3ccn4nccc4n3)CC2)n1` the “Percent Effect” value was 104.2%.
`Cc1cc(S(=O)(=O)NCC(C)(O)CN(C)C)c(F)cc1F` (stereo not drawn) was tested, and the “Percent Effect” value was 86.13%.
With `Cc1nc(CCC(=O)N2Cc3cnc(-c4ccccc4)nc3C2)n[nH]1` the “Percent Effect” value was -6.082%.

Source: ChEMBL document CHEMBL3988442, “University of Dundee, Small-Polar-MMV Screening Library” (2021)
